Eight compounds from ChEMBL document CHEMBL3988442, “University of Dundee, Small-Polar-MMV Screening Library” (2021) can be followed below.

Holding throughout (design): scale not given: direction of the effect not stated beside the values
The target of assay [1] is Protein translocase subunit SecA (Escherichia coli (strain K12)) (UniProt P10408). Nature of the assay: Assay to Identify E. coli SecA ATPase Inhibitors. Format: functional. Particulars: 30 µM.
The target in assay [2] is T1, Ubiquitin-activating enzyme e1, putative (Leishmania donovani (strain BPK282A1)) (UniProt E9BSI1).
T1 sequence (whole entry): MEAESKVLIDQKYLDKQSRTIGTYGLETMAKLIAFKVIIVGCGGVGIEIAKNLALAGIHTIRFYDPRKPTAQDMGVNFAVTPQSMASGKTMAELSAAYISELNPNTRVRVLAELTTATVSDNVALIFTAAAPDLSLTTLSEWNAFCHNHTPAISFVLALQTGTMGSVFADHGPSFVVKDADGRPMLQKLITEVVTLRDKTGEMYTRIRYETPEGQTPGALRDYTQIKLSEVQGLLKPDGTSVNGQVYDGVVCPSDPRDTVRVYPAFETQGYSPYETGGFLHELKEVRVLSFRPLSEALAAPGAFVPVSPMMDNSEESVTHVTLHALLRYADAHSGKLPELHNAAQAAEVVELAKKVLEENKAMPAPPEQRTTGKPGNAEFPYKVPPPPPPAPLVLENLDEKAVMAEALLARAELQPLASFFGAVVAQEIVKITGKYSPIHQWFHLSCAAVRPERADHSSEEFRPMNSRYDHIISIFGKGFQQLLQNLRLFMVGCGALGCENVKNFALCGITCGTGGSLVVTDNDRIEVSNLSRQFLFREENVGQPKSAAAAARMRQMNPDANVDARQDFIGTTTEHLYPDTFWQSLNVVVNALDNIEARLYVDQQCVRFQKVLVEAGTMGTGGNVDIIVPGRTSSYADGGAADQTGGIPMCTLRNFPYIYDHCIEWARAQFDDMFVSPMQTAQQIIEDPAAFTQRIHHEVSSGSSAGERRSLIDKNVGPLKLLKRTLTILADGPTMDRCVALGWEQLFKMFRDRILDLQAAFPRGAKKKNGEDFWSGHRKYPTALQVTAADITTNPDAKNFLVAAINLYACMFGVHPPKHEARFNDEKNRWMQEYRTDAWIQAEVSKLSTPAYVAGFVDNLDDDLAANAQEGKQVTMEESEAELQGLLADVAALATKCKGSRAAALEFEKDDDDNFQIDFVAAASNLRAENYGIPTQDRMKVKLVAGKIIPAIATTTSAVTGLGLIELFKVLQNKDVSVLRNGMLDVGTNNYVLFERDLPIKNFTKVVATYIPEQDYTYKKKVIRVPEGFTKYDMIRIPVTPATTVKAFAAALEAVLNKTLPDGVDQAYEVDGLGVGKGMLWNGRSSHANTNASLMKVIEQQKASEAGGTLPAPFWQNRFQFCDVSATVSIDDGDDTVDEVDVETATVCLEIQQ
Kind of assay: Leishmania donovani Ubiquitin Activating Enzyme (LdE1). Format: functional. Particulars: 30 µM.

Assay [3] has as its target AMP-activated protein kinase, AMPK (Homo sapiens) (UniProt P54646+O43741+P54619+Q9UGJ0+Q9Y478+Q13131+Q9UGI9). Nature of the assay: AMP-dependent Kinase enzyme assay. An in vitro enzyme assay that detects ADP turnover that is directly proportional to AMPK activity. This uses naive AMPK that is activated during the assay with MK-8722. The settings on record: 30 µM. Format: functional.

For assay [4], the target named is Sialic acid-binding Ig-like lectin 9 (Homo sapiens) (UniProt Q9Y336). Kind of assay: Hs-Siglec9 ALPHAscreen SOP 20170721. Particulars: 10 µM. On the technique in general: In Alpha technology, singlet oxygen from a donor bead excites a nearby acceptor bead.
The subject of the next assay is Trypanosoma cruzi. Kind of assay: Trypanosoma cruzi phosphomannomutase and mannose-1-phosphate guanylyltransferase assay. Particulars: 10 µM. It counts as functional.
Assay [5] concerns the target T2, Arginase-2, mitochondrial (Homo sapiens) (UniProt P78540).
T2 sequence (whole entry): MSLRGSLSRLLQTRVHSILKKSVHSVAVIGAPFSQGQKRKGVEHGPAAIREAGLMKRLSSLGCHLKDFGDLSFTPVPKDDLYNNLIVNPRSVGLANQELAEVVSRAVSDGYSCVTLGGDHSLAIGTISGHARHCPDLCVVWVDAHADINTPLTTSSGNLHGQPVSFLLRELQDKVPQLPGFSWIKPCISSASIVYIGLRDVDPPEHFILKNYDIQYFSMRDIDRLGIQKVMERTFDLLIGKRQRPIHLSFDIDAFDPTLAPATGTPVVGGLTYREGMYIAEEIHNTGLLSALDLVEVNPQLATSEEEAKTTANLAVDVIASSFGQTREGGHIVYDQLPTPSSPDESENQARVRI
Kind of assay: in vitro enzyme assay to detect the production of urea directly proportional to the activity of Arginase II. Note: in the data most compounds retested in dose-response had high values. Format: functional. The settings on record: 33.3 µM.

Assay [6] concerns the target T3, Proteasome subunit beta (Trypanosoma cruzi) (UniProt O96673).
T3 sequence (whole entry): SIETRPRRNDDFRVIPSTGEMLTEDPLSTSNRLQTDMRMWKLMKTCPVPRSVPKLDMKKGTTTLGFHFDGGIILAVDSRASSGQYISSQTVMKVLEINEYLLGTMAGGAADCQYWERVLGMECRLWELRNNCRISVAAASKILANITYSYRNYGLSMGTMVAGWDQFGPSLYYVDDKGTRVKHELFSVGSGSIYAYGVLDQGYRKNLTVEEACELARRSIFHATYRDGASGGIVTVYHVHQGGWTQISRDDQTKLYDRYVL
Nature of the assay: Trypanosoma cruzi proteasome chymotrypsin-like activity (TcProtChymo) assay. Note: in the data most compounds retested in dose-response had high values. Format: functional. The settings on record: 9.37 µM.

The species entered for another assay is Homo sapiens. Kind of assay: To identify inhibition of the IFN signalling (Jak-Stat) pathway via expression of an eGFP reporter gene under the control of an IFN-stimulated response element (ISRE) containing MxA promoter. Particulars: 30 µM. Format: functional. (A reporter such as luciferase makes a cellular process visible.)
Assay [7] deals with T4, Tyrosyl-tRNA synthetase, putative (Trypanosoma cruzi (strain CL Brener)) (UniProt Q4DSP6).
T4 sequence (whole entry): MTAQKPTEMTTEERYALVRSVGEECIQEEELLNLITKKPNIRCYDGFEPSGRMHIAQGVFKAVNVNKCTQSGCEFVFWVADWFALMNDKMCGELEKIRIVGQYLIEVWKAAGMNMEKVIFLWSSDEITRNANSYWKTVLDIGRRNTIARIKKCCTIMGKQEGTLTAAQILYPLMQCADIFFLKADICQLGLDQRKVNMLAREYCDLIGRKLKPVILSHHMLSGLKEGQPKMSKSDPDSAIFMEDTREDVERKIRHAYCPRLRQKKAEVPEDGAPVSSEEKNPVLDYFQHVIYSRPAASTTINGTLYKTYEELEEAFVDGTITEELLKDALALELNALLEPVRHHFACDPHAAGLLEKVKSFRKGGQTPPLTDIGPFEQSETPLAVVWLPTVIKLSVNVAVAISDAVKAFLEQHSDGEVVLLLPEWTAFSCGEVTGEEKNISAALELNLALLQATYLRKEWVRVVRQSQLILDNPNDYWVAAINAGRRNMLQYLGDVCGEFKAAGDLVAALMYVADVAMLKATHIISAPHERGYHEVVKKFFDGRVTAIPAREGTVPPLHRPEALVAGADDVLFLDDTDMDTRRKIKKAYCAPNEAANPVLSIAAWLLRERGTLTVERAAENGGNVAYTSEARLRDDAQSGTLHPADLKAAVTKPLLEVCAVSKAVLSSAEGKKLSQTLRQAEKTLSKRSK
Kind of assay: Trypanosoma cruzi tyrosyl tRNA synthetase (TcYRS) _High Tyrosine SOP. Note: in the data most compounds retested in dose-response had high values. It counts as functional. Particulars: 30 µM.

Assay [8] has as its target T4, Tyrosyl-tRNA synthetase, putative (Trypanosoma cruzi (strain CL Brener)). Nature of the assay: Trypanosoma cruzi tyrosyl tRNA synthetase (TcYRS) SOP. It counts as functional. Particulars: 30 µM.
The target in assay [9] is Chromo domain-containing protein 1 (Saccharomyces cerevisiae (strain ATCC 204508 / S288c) (Baker's yeast)) (UniProt P32657). Kind of assay: ScCHD-1 Enzyme Inhibition Assay. Note: in the data most compounds retested in dose-response had high values. It counts as functional. Particulars: 30 µM.

For some of these results: Measured potencies and affinities stand elsewhere.

Sequence of Sialic acid-binding Ig-like lectin 9 (Homo sapiens) (Q9Y336 whole entry): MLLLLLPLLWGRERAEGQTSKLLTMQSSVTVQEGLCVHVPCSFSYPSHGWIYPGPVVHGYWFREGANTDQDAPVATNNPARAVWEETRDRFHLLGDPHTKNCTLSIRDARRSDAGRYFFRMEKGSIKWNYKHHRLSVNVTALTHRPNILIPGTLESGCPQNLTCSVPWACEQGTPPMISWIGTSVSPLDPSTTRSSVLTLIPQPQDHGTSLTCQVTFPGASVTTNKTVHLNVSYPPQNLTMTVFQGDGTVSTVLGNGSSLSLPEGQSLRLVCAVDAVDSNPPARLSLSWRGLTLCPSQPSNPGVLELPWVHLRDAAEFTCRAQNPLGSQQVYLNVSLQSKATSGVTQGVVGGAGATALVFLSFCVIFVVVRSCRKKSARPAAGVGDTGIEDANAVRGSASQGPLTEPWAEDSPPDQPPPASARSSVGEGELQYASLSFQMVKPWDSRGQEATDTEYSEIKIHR
Sequence of Protein translocase subunit SecA (Escherichia coli (strain K12)) (P10408 whole entry): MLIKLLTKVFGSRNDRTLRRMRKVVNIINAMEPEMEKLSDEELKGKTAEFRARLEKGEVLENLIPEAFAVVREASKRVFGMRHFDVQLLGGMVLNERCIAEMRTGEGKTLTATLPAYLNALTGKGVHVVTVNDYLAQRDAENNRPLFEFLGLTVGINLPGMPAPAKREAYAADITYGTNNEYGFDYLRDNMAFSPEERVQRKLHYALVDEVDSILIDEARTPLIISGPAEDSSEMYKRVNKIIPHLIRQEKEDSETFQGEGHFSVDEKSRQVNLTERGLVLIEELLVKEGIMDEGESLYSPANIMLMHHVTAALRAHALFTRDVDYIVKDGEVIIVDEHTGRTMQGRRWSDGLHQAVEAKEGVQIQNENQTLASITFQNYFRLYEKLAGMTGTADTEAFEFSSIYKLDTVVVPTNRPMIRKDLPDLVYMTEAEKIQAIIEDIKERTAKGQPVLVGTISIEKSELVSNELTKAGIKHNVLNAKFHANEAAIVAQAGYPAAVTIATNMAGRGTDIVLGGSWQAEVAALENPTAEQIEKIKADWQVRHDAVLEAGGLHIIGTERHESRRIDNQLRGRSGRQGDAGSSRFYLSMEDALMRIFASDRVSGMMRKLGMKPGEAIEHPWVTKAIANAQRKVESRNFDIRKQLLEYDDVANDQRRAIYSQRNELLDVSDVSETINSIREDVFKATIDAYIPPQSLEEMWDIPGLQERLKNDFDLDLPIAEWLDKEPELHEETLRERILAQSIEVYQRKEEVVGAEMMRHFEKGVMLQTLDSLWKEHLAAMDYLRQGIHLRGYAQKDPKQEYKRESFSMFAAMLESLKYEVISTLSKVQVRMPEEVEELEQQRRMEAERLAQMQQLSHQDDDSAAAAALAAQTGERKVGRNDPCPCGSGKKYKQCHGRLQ
Sequence of Chromo domain-containing protein 1 (Saccharomyces cerevisiae (strain ATCC 204508 / S288c) (Baker's yeast)) (P32657 whole entry, the tested form may be a part): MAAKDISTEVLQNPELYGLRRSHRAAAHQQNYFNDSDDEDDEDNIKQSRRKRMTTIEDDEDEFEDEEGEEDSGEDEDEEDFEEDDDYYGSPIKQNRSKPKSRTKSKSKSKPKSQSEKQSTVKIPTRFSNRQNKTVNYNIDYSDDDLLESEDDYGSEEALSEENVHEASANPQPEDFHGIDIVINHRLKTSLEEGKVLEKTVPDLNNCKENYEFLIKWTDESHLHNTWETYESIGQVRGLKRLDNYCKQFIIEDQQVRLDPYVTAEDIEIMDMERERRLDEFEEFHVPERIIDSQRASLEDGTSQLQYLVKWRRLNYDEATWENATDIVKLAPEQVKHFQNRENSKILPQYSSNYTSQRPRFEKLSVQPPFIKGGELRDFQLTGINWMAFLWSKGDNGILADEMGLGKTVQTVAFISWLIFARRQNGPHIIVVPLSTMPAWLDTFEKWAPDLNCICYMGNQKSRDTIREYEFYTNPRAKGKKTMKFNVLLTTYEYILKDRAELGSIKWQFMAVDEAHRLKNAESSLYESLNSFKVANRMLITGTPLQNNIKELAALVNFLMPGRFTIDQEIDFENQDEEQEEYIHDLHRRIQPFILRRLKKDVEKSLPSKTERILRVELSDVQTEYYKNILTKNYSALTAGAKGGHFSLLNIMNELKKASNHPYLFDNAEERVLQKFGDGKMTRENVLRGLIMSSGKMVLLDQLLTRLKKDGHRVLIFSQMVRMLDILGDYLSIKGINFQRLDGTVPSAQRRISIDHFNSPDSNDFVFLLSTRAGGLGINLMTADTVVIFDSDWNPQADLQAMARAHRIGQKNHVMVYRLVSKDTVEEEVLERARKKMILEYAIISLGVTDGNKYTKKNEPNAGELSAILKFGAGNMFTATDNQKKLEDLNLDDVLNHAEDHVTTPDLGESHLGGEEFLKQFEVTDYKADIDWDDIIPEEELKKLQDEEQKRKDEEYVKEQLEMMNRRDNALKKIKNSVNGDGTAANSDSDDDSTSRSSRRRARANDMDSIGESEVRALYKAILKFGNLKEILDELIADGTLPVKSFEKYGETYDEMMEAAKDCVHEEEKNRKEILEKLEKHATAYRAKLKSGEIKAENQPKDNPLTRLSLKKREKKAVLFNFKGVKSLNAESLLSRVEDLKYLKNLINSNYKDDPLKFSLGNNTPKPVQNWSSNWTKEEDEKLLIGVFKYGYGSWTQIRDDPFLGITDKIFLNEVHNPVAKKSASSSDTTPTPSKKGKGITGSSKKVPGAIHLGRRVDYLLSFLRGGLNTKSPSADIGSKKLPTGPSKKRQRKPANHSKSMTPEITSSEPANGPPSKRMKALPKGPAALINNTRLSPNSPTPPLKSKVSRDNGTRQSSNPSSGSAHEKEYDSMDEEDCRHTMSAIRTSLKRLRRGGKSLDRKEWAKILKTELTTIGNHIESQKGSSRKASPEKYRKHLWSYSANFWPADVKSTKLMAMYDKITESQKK

On to `CCc1nc(CN(C)CC(c2cccs2)N2CCOCC2)no1` (stereo not drawn), for which the Percent Effect was -2.58% in assay [1]; 27% in assay [2]; -3.84% in assay [3]; -3.75% in assay [4]; 1.76% in the assay with Trypanosoma cruzi; -2.4% in assay [5]. For the same compound, the Percent Effect was 10.6% in assay [6]; 13.9% in the assay filed under Homo sapiens; 6.93% in assay [7]; 23.2% in assay [8]; -7.57% in assay [9].
As for `COc1ccc(NC(=O)CCC2CCCN(Cc3ncon3)C2)c(C)c1` (stereo not drawn), the Percent Effect in assay [1] is -3.42%; in assay [2], 2.67%; in assay [3], -0.626%; in [4], -0.0167%; in the assay with Trypanosoma cruzi, -5.36%; in [5], -3.65%. Also, the Percent Effect in [6] was 22%; in the assay listed under Homo sapiens, 22.2%; in [7] it was 6.01%; in assay [8], 11.1%; in [9], -6.4%.
In the case of `Cc1cc(C(=O)N2CCCC(n3ccnc3C)C2)c(C)s1` (stereo not drawn), the Percent Effect in [1] was -3.98%; in assay [2], -5.26%; in assay [3] it was 5.18%; in [4] it was -0.508%; in the assay on Trypanosoma cruzi it was 6.52%; in assay [5], 0%. Besides, the Percent Effect in [6] is 1.44%; in the assay listed under Homo sapiens, 13.2%; in [7], 1.06%; in [8], 2.6%; in [9] it was -2.55%.
Regarding `CCC(=O)NCc1cc(Br)ccc1OC(F)F`, the Percent Effect in assay [1] is -4.17%; in [2] it was 8%; in assay [3], -2.35%; in [4], 7.52%; in the assay on Trypanosoma cruzi it was 3.41%; in assay [5], 1.04%. In addition, the Percent Effect was 13.6% in [6]; -8.01% in the assay filed under Homo sapiens; 9.29% in assay [7]; 18.5% in [8]; -6.17% in assay [9].
Regarding `Cc1cc(C)nc(N2CCN(C(=O)c3cc(Cl)c[nH]3)CC2)n1`, the Percent Effect in assay [1] was -3.35%; in [2] it was 8.22%; in assay [3], -2.54%; in [4], 4.32%; in the assay on Trypanosoma cruzi, 0.595%; in assay [5], -3.99%. Besides, the Percent Effect is 17.2% in assay [6]; -6.92% in the assay filed under Homo sapiens; 10.4% in assay [7]; 16.1% in assay [8]; -1.43% in assay [9].
For the compound `CSc1sc(NC(=O)Cc2c(C)nc(C)[nH]c2=O)nc1C`, the Percent Effect in assay [1] is -6.26%; in assay [2], 7.89%; in assay [3], -7.94%; in assay [4], 7.61%; in the assay on Trypanosoma cruzi, 5.83%; in [5] it was -2.68%. Further, the Percent Effect in assay [6] was 6.18%; in the assay filed under Homo sapiens, 7.45%; in assay [7], 7.35%; in assay [8], 12.2%; in assay [9] it was -12.2%.
On to `CCN(CC)Cc1cn2c(n1)CN(C(=O)c1cnccn1)CC2`, for which the Percent Effect in [1] is -2.54%; in assay [2], 10.8%; in assay [3], 3.85%; in [4], -1.54%; in the assay on Trypanosoma cruzi, -3.62%; in [5] it was 6.69%. In addition, the Percent Effect in assay [6] was 19.9%; in the assay listed under Homo sapiens, -5.71%; in assay [7] it was 3.24%; in assay [8], 7.69%; in [9], 0.514%.
Consider `Cc1nnc(N2CC[C@H](OCC3CC3)[C@@H](Cc3ccccc3)C2)s1`, for which the Percent Effect in assay [1] is -2.17%; in [2], -5.33%; in assay [3] it was 8.54%; in assay [4] it was 9.81%; in the assay with Trypanosoma cruzi, 5.99%; in [5], -31.7%. The Percent Effect in assay [6] is 7.01%; in the assay filed under Homo sapiens it was -7.72%; in assay [7] it was 0%; in [8], 5%; in [9], -3.2%.
